Results filed as inconclusive are left out. Activity calls are given as the source filed them. Unless noted, calls follow the shape of the full dose curve.
Experiments:
[1] = Primary qHTS for inhibitors of SARS-S pseudo-typed particle cell entry (AID 1479145); also: nearly all actives have a fitted effect of over 45% in size; also: potency is read from the fitted curve at half-maximal effect; as to activity change, negative = inhibition: series mostly up to about 57 µM; % is scaled to controls: 0 for no effect and ±100 for the full control effect
[2] = Primary qHTS for Huh7 cytotoxicity: counterscreen for inhibitors of MERS-S pseudotyped particle cell entry (AID 1479147); also: potency is read from the fitted curve at half-maximal effect; as to activity change, negative = cytotoxicity: % is scaled to controls: 0 for no effect and ±100 for the full control effect
[3] = Primary qHTS for inhibitors of MERS-S pseudo-typed particle cell entry (AID 1479149); also: nearly all actives have a fitted effect of over 60% in size; also: potency is read from the fitted curve at half-maximal effect; as to activity change, negative = inhibition: series mostly up to about 57 µM; % is scaled to controls: 0 for no effect and ±100 for the full control effect
[4] = Primary qHTS for Vero E6 cytotoxicity: counterscreen for inhibitors of SARS-S pseudo-typed particle cell entry (AID 1479150); also: potency is read from the fitted curve at half-maximal effect; as to activity change, negative = cytotoxicity: % is scaled to controls: 0 for no effect and ±100 for the full control effect
[5] = Primary qHTS for inhibitors of La Crosse Virus (LACV) - induced cell death in SH-SY5Y cells (AID 1508616; active = well fitted inhibition curve with a large enough effect;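 also: top concentration of the series differs between compounds; 0% = infected DMSO wells and 100% = uninfected DMSO wells; higher means more rescue of cells from virus-induced death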)
Summary of the method: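 Screening measures cell viability in LACV-infected SH-SY5Y cultures. Compound was added before virus (0.01 MOI), and ATP was detected by luminescence 6 days later.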

[6] = Counterscreen qHTS for small molecule stabilizers of the endoplasmic reticulum resident proteome: GLuc-NoTag assay (AID 1508627; active = well fitted inhibition curve with a large enough effect;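 also: SH-SY5Y cells given compound then 100 nM thapsigargin to empty ER calcium; series mostly up to about 76 µM; 0% = thapsigargin alone and -100% = DMSO vehicle control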)
Summary of the method: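 Counterscreen line: SH-SY5Y-GLuc-NoTag cells, treated with compound 19 hr before a 4 hr, 100 nM thapsigargin calcium depletion. Secreted Gaussia luciferase in the medium was measured by luminescence after coelenterazine was added (0.07x final), with cells unlysed.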

[7] = Confirmatory qHTS for small molecule stabilizers of the endoplasmic reticulum resident proteome: Secreted ER Calcium Modulated Protein (SERCaMP) assay (AID 1508628; active = well fitted inhibition curve with a large enough effect;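 also: SH-SY5Y cells given compound 16 h then thapsigargin 100 nM for 4 h; series mostly up to about 76 µM; % is scaled to controls: 0 for no effect and ±100 for the full control effect; nearly all actives have a fitted effect of over 40% in size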)
Summary of the method: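 GLuc-SERCaMP-expressing SH-SY5Y cells, pretreated 16 h with compound, are challenged with thapsigargin to empty ER calcium stores; after 4 h, coelenterazine is added directly to the medium and luminescence is imaged.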

NS(=O)(=O)c1cc2c(cc1Cl)NC(C(Cl)Cl)NS2(=O)=O (stereo not given)
inactive: Potency [1] | Potency [2] | Potency [3] | Potency [4]

NCCNCCNCCN
inactive: Potency [1] | Potency [2] | Potency [3] | Potency [4]

CC(=O)CC(c1ccccc1)c1c(O)c2ccccc2oc1=O (stereo not given)
inactive: Potency [1] | Potency [2] | Potency [3] | Potency [4]

CC(=O)N(c1onc(C)c1C)S(=O)(=O)c1ccc(N)cc1
inactive: Potency [1] | Potency [2] | Potency [3] | Potency [4]

NC[C@H]1O[C@H](O[C@H]2[C@H](O[C@@H]3O[C@H](CO)[C@@H](O)[C@H]3O)C(O)[C@H](N)C[C@@H]2N)[C@H](N)[C@@H](O)[C@@H]1O (stereo not given in full)
inactive: outcome [1] inactive [at 11.4 µM] | outcome [2] inactive [at 11.4 µM] | outcome [3] inactive [at 11.4 µM] | activity change, negative = cytotoxicity [4] 0.563% [at 11.4 µM]

NS(=O)(=O)c1cc(C2(O)NC(=O)c3ccccc32)ccc1Cl (stereo not given)
inactive: Potency [1] | Potency [2] | Potency [3] | Potency [4]

O=S(=O)(O)CCS
inactive: Potency [1] | Potency [2] | Potency [3] | Potency [4]

COc1ccnc(CS(=O)c2nc3ccc(OC(F)F)cc3[nH]2)c1OC (stereo not given)
inactive: Potency [1] | Potency [2] | Potency [3] | Potency [4]

O=C(O)CCC(=O)O
inactive: Potency [1] | Potency [2] | Potency [3] | Potency [4]

COc1cc(/C=C/C(=O)O[C@H]2CC[C@]34C[C@]35CC[C@]3(C)[C@@H]([C@H](C)CCC=C(C)C)CC[C@@]3(C)[C@@H]5CC[C@H]4C2(C)C)ccc1O
inactive: Potency [1] | Potency [2] | Potency [3] | Potency [4]

O=C1c2c(O)cccc2Cc2cccc(O)c21
inactive: Potency [1] | Potency [2] | Potency [3] | Potency [4]

CC(=O)CC/C=C(\C)CC/C=C(\C)CC/C=C(\C)CCC=C(C)C
inactive: Potency [1] | Potency [2] | Potency [3] | Potency [4]

CC(C)C(=O)c1c(C(C)C)nn2ccccc12
inactive: Potency [1] | Potency [2] | Potency [3] | Potency [4]

Clc1ccc2nsnc2c1NC1=NCCN1
inactive: Potency [1] | Potency [2] | Potency [3] | Potency [4]

CCCCCCCCCCCCCCCCOP(=O)([O-])OCC[N+](C)(C)C
active: Potency [1] 14.1 µM
inactive: Potency [2] | Potency [3] | Potency [4]

CCCCCCCCCCCCCCCCCC(=O)O
inactive: Potency [1] | Potency [2] | Potency [3] | Potency [4]

CCCCCCCCCCC[C@@H](C[C@@H]1OC(=O)[C@H]1CCCCCC)OC(=O)[C@H](CC(C)C)NC=O
inactive: Potency [1] | Potency [2] | Potency [3] | Potency [4]

NC(=O)c1cnccn1
inactive: Potency [1] | Potency [2] | Potency [3] | Potency [4]

CCCCOC(=O)c1ccc(N)cc1
inactive: Potency [1] | Potency [2] | Potency [3] | Potency [4]

C[C@]12C=CC(=O)C=C1[C@@H](F)C[C@@H]1[C@@H]2[C@@H](O)C[C@@]2(C)[C@H]1CC[C@]2(O)C(=O)CO
inactive: Potency [1] | Potency [2] | Potency [3] | Potency [4]

CC(C)(Oc1ccc(C2CC2(Cl)Cl)cc1)C(=O)O (stereo not given)
inactive: Potency [1] | Potency [2] | Potency [3] | Potency [4]

CNNCc1ccc(C(=O)NC(C)C)cc1
inactive: Potency [1] | Potency [2] | Potency [3] | Potency [4]

C[C@@H]1[C@H](O)[C@@H](C)/C=C/C=C\C=C\C=C\C=C\C=C\C=C\[C@H](O[C@@H]2O[C@H](C)[C@@H](O)[C@H](N)[C@@H]2O)C[C@@H]2O[C@](O)(C[C@@H](O)C[C@@H](O)[C@H](O)CC[C@@H](O)C[C@@H](O)CC(=O)O[C@H]1C)C[C@H](O)[C@H]2C(=O)O (stereo in doubt)
inactive: Potency [1] | Potency [2] | Potency [3] | Potency [4]

CC(=O)NS(=O)(=O)c1ccc(N)cc1
inactive: Potency [1] | Potency [2] | Potency [3] | Potency [4]

C[C@@H]1O[C@@H](OC[C@H]2O[C@@H](Oc3c(-c4ccc(O)c(O)c4)oc4cc(O)cc(O)c4c3=O)[C@H](O)[C@@H](O)[C@@H]2O)[C@H](O)[C@H](O)[C@H]1O
inactive: Potency [1] | Potency [2] | Potency [3] | Potency [4]

O=S(=O)(O)c1ccc(O)cc1
inactive: Potency [1] | Potency [2] | Potency [3] | Potency [4]

S=P(N1CC1)(N1CC1)N1CC1
inactive: outcome [1] inactive [at 0.573 µM] | activity change, negative = cytotoxicity [2] -8.32% [at 0.573 µM] | activity change, negative = inhibition [3] 3.72% [at 0.573 µM] | activity change, negative = cytotoxicity [4] -9.38% [at 0.573 µM]

CCCCCCOc1ccccc1C(N)=O
active: Potency [3] 20 µM
inactive: Potency [1] | Potency [2] | Potency [4]

CN(C)C(=O)COC(=O)Cc1ccc(OC(=O)c2ccc(N=C(N)N)cc2)cc1
inactive: Potency [1] | Potency [2] | Potency [3] | Potency [4]

NCCCCCC(=O)O
inactive: Potency [1] | Potency [2] | Potency [3] | Potency [4]

CC(C)NCC(O)c1ccc(NS(C)(=O)=O)cc1 (stereo not given)
inactive: Potency [1] | Potency [2] | Potency [3] | Potency [4]

C[C@H]1C[C@@H]2[C@H]([C@@H](O)C[C@@]3(C)[C@H]2CC[C@]3(O)C(=O)CO)[C@@]2(C)C=CC(=O)C=C12
inactive: Potency [1] | Potency [2] | Potency [3] | Potency [4]

Cn1c(=O)c2[nH]c(Br)nc2n(C)c1=O
inactive: Potency [1] | Potency [2] | Potency [3] | Potency [4]

NS(=O)(=O)c1ccc(Cl)c(S(N)(=O)=O)c1
inactive: Potency [1] | Potency [2] | Potency [3] | Potency [4]

Cc1ccc(C(=O)c2ccc(CC(=O)O)n2C)cc1
inactive: Potency [1] | Potency [2] | Potency [3] | Potency [4]

C[C@]12C=CC(=O)C=C1CC[C@@H]1[C@@H]2C(=O)C[C@@]2(C)[C@H]1CC[C@]2(O)C(=O)CO
inactive: Potency [1] | Potency [2] | Potency [3] | Potency [4]

OC[C@H]1O[C@@H](Oc2ccc(O)cc2)[C@H](O)[C@@H](O)[C@@H]1O
inactive: Potency [1] | Potency [2] | Potency [3] | Potency [4]

Cc1ccc(Cl)c(Nc2ccccc2C(=O)O)c1Cl
inactive: Potency [1] | Potency [2] | Potency [3] | Potency [4]

CCCCCC=CCC=CCCCCCCCC(=O)OCC
inactive: Potency [1] | Potency [2] | Potency [3] | Potency [4]

O=c1[nH]c(=O)n([C@H]2O[C@H](CO)[C@@H](O)[C@@H]2O)cc1/C=C\Br
inactive: Potency [1] | Potency [2] | Potency [3] | Potency [4]

Cn1c(=O)c2[nH]cnc2n(C)c1=O
inactive: Potency [1] | Potency [2] | Potency [3] | Potency [4]

CCn1ccc(NS(=O)(=O)c2ccc(N)cc2)nc1=O
inactive: Potency [1] | Potency [2] | Potency [3] | Potency [4]

COC(=O)N/N=C/c1c[n+]([O-])c2ccccc2[n+]1[O-]
inactive: Potency [1] | Potency [2] | Potency [3] | Potency [4]

O=C(O)Cc1sc(-c2ccccc2)nc1-c1ccc(Cl)cc1
inactive: Potency [1] | Potency [2] | Potency [3] | Potency [4]

CCC(C(=O)NC(=O)NC(C)=O)c1ccccc1 (stereo not given)
inactive: Potency [1] | Potency [2] | Potency [3] | Potency [4]

Cc1cccc(C)c1OCC(=O)N[C@@H](Cc1ccccc1)[C@@H](O)C[C@H](Cc1ccccc1)NC(=O)[C@H](C(C)C)N1CCCNC1=O
inactive: Potency [1] | Potency [2] | Potency [3] | Potency [4]

NC(=O)c1ccc([N+](=O)[O-])cc1Cl
inactive: Potency [1] | Potency [2] | Potency [3] | Potency [4]

Nc1ccc(C(=O)Oc2ccccc2)c(O)c1
inactive: Potency [1] | Potency [2] | Potency [3] | Potency [4]

O=C(O)CSCC(=O)NC1CCSC1=O (stereo not given)
inactive: Potency [1] | Potency [2] | Potency [3] | Potency [4]

O=C(NCC1CCCCN1)c1cc(OCC(F)(F)F)ccc1OCC(F)(F)F (stereo not given)
inactive: Potency [1] | Potency [2] | Potency [3] | Potency [4]

NCCS(=O)(=O)O
inactive: Potency [1] | Potency [2] | Potency [3] | Potency [4]

C[C@]12CCC(=O)C=C1CC[C@@H]1[C@@H]2[C@@H](O)C[C@@]2(C)[C@H]1CC[C@]2(O)C(=O)COC(=O)CCC(=O)O
inactive: Potency [1] | Potency [2] | Potency [3] | Potency [4]

CC(CC(C#N)(c1ccccc1)C(C)C)N(C)C (stereo not given)
inactive: Potency [1] | Potency [2] | Potency [3] | Potency [4]

CC(C)c1ccc2oc3nc(N)c(C(=O)O)cc3c(=O)c2c1
active: Potency [2] 10 µM | Potency [4] 7.94 µM
inactive: Potency [1] | Potency [3]

CCOC(=O)C1=C(C)NC(C)=C(C(=O)OC)C1c1cccc([N+](=O)[O-])c1 (stereo not given)
inactive: Potency [1] | Potency [2] | Potency [3] | Potency [4]

CN1CCN(CC(=O)N2c3ccccc3C(=O)Nc3cccnc32)CC1
inactive: activity change, negative = inhibition [1] -4.78% [at 5.34 µM] | activity change, negative = cytotoxicity [2] 1.37% [at 5.34 µM] | outcome [3] inactive [at 5.34 µM] | outcome [4] inactive [at 5.34 µM]

CCc1cccc(CC)c1NC(=O)CN(CC(=O)O)CC(=O)O
inactive: Potency [1] | Potency [2] | Potency [3] | Potency [4]

Cc1c[nH]c2ccccc12
inactive: Potency [1] | Potency [2] | Potency [3] | Potency [4]

O=C(O)c1cc(N=Nc2ccc(O)c(C(=O)O)c2)ccc1O
inactive: Potency [1] | Potency [2] | Potency [3] | Potency [4]

Cc1ccsc1/C=C/C1=NCCCN1C
inactive: Potency [1] | Potency [2] | Potency [3] | Potency [4]

CC(C)(C)NC[C@H](O)COc1nsnc1N1CCOCC1
inactive: Potency [1] | Potency [2] | Potency [3] | Potency [4]

CC(C(=O)O)c1ccc(C(=O)c2ccccc2)s1 (stereo not given)
inactive: Potency [1] | Potency [2] | Potency [3] | Potency [4]

Cc1c(C(C)C)c(=O)n(-c2ccccc2)n1C
inactive: Potency [1] | Potency [2] | Potency [3] | Potency [4]

CCn1nc(C(=O)O)c(=O)c2cc3c(cc21)OCO3
inactive: Potency [1] | Potency [2] | Potency [3] | Potency [4]

COc1ccc(C(=O)c2ccccc2)c(O)c1
inactive: Potency [1] | Potency [2] | Potency [3] | Potency [4]

CC(=O)OCC(=O)[C@@]1(O)CC[C@H]2[C@@H]3CCC4=CC(=O)C=C[C@]4(C)[C@@]3(F)[C@@H](O)C[C@@]21C
inactive: Potency [1] | Potency [2] | Potency [3] | Potency [4]

CC(=O)OCC[N+](C)(C)C
inactive: Potency [1] | Potency [2] | Potency [3] | Potency [4]

CSCC[C@H](NC(=O)[C@H](Cc1ccc(OS(=O)(=O)O)cc1)NC(=O)[C@@H](N)CC(=O)O)C(=O)NCC(=O)N[C@@H](Cc1c[nH]c2ccccc12)C(=O)N[C@@H](CCSC)C(=O)N[C@@H](CC(=O)O)C(=O)N[C@@H](Cc1ccccc1)C(N)=O
inactive: Potency [1] | Potency [2] | Potency [3] | Potency [4]

O=c1oc2ccccc2c(O)c1Cc1c(O)c2ccccc2oc1=O
inactive: outcome [5] | outcome [6] | Potency [7]

— PubChem BioAssay (NCATS)
